Molecules are shown by their SMILES. Calls of active or inactive are those of the source.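 The calls were made as follows, unless noted: active = fluorescence slope higher than the sample average by over 3 SD (cut at about -0.22 in these data, passing the limit was not always enough); inactive = the rest.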

Assay [1] is described as follows: inhibitors of TNFa-induced NFkB p65 translocation, primary screen, imaging, HUVEC, MLSMR starter and 10KST1 sets (AID 438;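 active = inhibition above 20% together with a positive visual image hit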;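 also: compound added about 3h40 before a 20 min TNFalpha stimulation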;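 as to inhibition: signal is the nuclear over cytoplasmic p65 intensity ratio per well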). The following applies: HUVEC TNFa-induced p65 nuclear translocation; cell count: measured here: nuclei count (cytotoxicity indicator), at 2.08 µM; inhibition: at 2 µM, stronger effect = higher value, 0% TNFa-plus-vehicle, 100% no-TNFa wells.
Assay [2] is described as follows: reduction of polyQ htt aggregates in cells – imaging, exon1htt(103Q)mCFP cells, high-content imaging, primary screen (AID 483;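 active = visual image review flags a hit and inhibition of aggregation exceeds 20%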;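 also: compound exposure lasted 3 days before fixation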;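 as to nuclei count: percent of the per-plate median nuclei count of sample wells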). The following applies: exon1htt(103Q)mCFP cell line, aggregate imaging, at 2 µM; inhibition of aggregation: stronger effect = higher value; nuclei count: measured here: cell count, toxicity.
Assay [3] is described as follows: endothelial E-selectin expression blockers – imaging, HUVEC, immunofluorescence, MLSMR starter and 10KST1 sets, primary screen (AID 487;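 active = visually confirmed hit in the image check and inhibition above 20%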;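 as to inhibition: signal is fraction of cell area covered by stained E-selectin grains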;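 as to nuclei count: 100% = median nuclei count of all wells on the same plate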). The following applies: HUVEC TNFalpha-induced E-selectin immunofluorescence imaging, at 2 µM; inhibition: stronger effect = higher value; nuclei count: measured here: cell number, toxicity.
The target in assay [4] is Voltage-gated potassium channel subunit beta-2 (Rattus norvegicus) (UniProt P62483). In words: inhibitors of rat Kvbeta2 reductase activity – biochemical, NADPH fluorescence, primary screen (AID 622).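 Also: slope of raw intensity against log time taken from 70 to 1610 s.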 To be noted: recombinant KvBeta, 4-cyanobenzaldehyde reduction, at 10 µM, stronger effect = higher value.
The target is the same in assay [5]. The assay can be described thus: enhancers of rat Kvbeta2 NADPH turnover – biochemical, NADPH fluorescence, primary screen (AID 623;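 active = NADPH fluorescence slope more negative than the mean of all samples by about 3 SD, 99.7% confidence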;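 also: fluorescence intensity change per second fitted from 20 to 320 s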). To be noted: Recombinant KvBeta, NADPH fluorescence decrease slope, 10 min; at 10 µM; stronger effect = lower value.
The target of assay [6] is Alpha-2C adrenergic receptor (Homo sapiens) (UniProt P18825). In words: compounds altering alpha2C-coupled GIRK flux – cell-based, HEK293 alpha2C/GIRK1/2, thallium flux, primary screen (AID 624;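 active = fluorescence slope after compound addition differing from the mean of all screened samples at 99.7% confidence, in either direction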;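 also: slope of fluorescence ratio to pre-addition baseline per second over 15 to 24 s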). The following applies: thallium flux BTC fluorescence, at 10 µM, actives lie on both sides.
A short description of assay [7]: blockers of RIG-like receptor reporter activation – cell-based, Sendai virus stimulus, luciferase, 10K MLSCN set, TLR/RLR signaling modifier project, primary screen (AID 602276;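 active = inhibition at or above 50% at 10 µM; inactive = inhibition below 50%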;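 also: firefly luciferase from ISG56 promoter only with Renilla not read in this screen; 0% = Sendai virus plus DMSO and 100% = medium plus DMSO without virus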). The following applies: HEK293 RL24 IRF3 luciferase reporter, at 10 µM, stronger effect = higher value.
Assay [8] is described as follows: TLR3 IRF3 reporter activation blockers – cell-based, poly I:C stimulus, luciferase, 10K MLSCN set, primary screen (AID 602277;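 active = inhibition of the reporter signal at or above 50%; inactive = inhibition below 50%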). To be noted: HEK293-TLR3 RL24 IRF3 luciferase reporter, at 10 µM, stronger effect = higher value.

Chain of Voltage-gated potassium channel subunit beta-2 (Rattus norvegicus) (P62483 whole entry, looked up): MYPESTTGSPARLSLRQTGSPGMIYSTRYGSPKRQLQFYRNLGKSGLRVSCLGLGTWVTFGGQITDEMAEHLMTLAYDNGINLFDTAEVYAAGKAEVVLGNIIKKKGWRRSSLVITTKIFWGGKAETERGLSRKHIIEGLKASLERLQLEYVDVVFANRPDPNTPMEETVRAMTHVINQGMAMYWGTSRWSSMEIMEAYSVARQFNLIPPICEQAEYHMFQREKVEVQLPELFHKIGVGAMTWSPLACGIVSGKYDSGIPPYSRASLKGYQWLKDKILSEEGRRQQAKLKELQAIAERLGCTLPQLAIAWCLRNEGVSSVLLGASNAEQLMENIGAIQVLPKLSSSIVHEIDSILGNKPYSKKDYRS
Chain of Alpha-2C adrenergic receptor (Homo sapiens) (P18825 whole entry, looked up): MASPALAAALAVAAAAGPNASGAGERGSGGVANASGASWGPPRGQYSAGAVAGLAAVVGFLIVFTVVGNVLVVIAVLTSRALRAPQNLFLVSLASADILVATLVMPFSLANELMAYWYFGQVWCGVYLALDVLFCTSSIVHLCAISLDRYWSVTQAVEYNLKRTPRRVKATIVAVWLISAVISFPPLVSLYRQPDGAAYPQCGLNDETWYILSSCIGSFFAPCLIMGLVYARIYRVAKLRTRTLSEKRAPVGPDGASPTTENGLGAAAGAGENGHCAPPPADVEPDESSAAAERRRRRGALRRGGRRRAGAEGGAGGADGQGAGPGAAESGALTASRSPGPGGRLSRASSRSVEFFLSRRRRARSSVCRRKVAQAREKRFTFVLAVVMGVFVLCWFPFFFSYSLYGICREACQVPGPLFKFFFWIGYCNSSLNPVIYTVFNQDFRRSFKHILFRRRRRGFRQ

One may read the inhibition as the change of the read-out against control, counted positive when it falls. Consider `COc1cccc(CN2CCN(C(=O)CC(C)C)CC2)c1`, for which the cell count in assay [1] is 448. The inhibition is 2.2% (inactive) in assay [1], -45.8% (inactive) in assay [3], 10.5% (inactive) in assay [7] and 4.9% (inactive) in assay [8]. Besides, in assay [2], the inhibition of aggregation is -3.8% (inactive). The nuclei count in assay [2] was determined as 118%; in assay [3], 132%. The fluorescence slope in assay [4] is -0.241 (inactive). The NADPH fluorescence slope in assay [5] was 2.2e-06 (inactive). Moreover, in assay [6], the slope was 0.00544 (inactive).
As for `COc1ccc(-c2noc(CSc3nc(N)c(-c4ccccc4)c(=O)[nH]3)n2)cc1OC`, the cell count in assay [1] came to 338. Also, the inhibition in assay [1] is 5.8% (inactive); in assay [3], -12.1% (inactive); in assay [7] it was 12% (inactive); in assay [8] it was 15.6% (inactive). Moreover, the inhibition of aggregation in assay [2] was -0.8% (inactive). Also, the values for the nuclei count in assay [2] and in assay [3] were 97.1% and 122%, respectively. Moreover, the fluorescence slope in assay [4] is -0.441 (inactive). Moreover, the NADPH fluorescence slope in assay [5] is 2.8e-05 (inactive). In addition, the slope in assay [6] was 0.00653 (inactive).
On to `COc1cccc(NC(=O)c2nc3nc(C)cc(C(F)F)n3n2)c1`, for which the cell count in assay [1] came to 641. Also, the inhibition was -2.9% (inactive) in assay [1], -34.9% (inactive) in assay [3], 3.8% (inactive) in assay [7] and 4.85% (inactive) in assay [8]. In addition, the inhibition of aggregation in assay [2] is 1.9% (inactive). The nuclei count in assay [2] stood at 68.8%; in assay [3] it was 96.6%. In assay [4], the fluorescence slope was -0.567 (inactive). For the same molecule, in assay [5], the NADPH fluorescence slope was -5.2e-05 (inactive). The slope in assay [6] was 0.00736 (inactive).
Consider `CC(NS(=O)(=O)c1ccc(F)cc1)C(c1cccs1)N1CCN(C)CC1` (stereo not drawn), for which the cell count in assay [1] turned out to be 390. Moreover, the inhibition in assay [1] was -3.7% (inactive); in assay [3], -0.8% (inactive); in assay [7] it was 0.176% (inactive); in assay [8] it was 33% (inactive). Further, the inhibition of aggregation in assay [2] was -11.1% (inactive). Besides, the nuclei count was found to be 104% in assay [2] and 105% in assay [3]. For the same molecule, the fluorescence slope in assay [4] is -0.38 (inactive). In assay [5], the NADPH fluorescence slope was -5.1e-05 (inactive). Besides, the slope in assay [6] is 0.00473 (inactive).
Consider `CN(C1CCCCC1)S(=O)(=O)c1ccc(NC(=O)c2ccco2)cc1`, for which, in assay [1], the cell count stood at 301. For the same molecule, the inhibition is 2.8% (inactive) in assay [1], -28.1% (inactive) in assay [3], 4.93% (inactive) in assay [7] and -6.73% (inactive) in assay [8]. For the same molecule, the inhibition of aggregation in assay [2] is -6.6% (inactive). Besides, the nuclei count in assay [2] stood at 106%; in assay [3] it was 112%. The fluorescence slope in assay [4] was -0.399 (inactive). In assay [5], the NADPH fluorescence slope is -4.1e-05 (inactive). The slope in assay [6] is 0.00468 (inactive).
For `Cc1ccc(S(=O)(=O)N2CCN(S(C)(=O)=O)C2c2ccccc2)cc1` (stereo not drawn), the cell count in assay [1] was 464. The inhibition is 0% (inactive) in assay [1], 11.6% (inactive) in assay [3], 8.09% (inactive) in assay [7] and 26.1% (inactive) in assay [8]. The inhibition of aggregation in assay [2] is 10.2% (inactive). For the same molecule, the nuclei count amounted to 93.5% in assay [2] and 114% in assay [3]. The fluorescence slope in assay [4] is -0.372 (inactive). In addition, the NADPH fluorescence slope in assay [5] was -4.8e-05 (inactive). Moreover, the slope in assay [6] is 0.00576 (inactive).
In the case of `COc1ccc(-n2ncc3c(=O)n(CC(=O)OCc4ccccc4)cnc32)cc1`, the cell count in assay [1] came out at 506. The inhibition in assay [1] was 5.2% (inactive); in assay [3], -26% (inactive); in assay [7], -0.623% (inactive); in assay [8], 3.88% (inactive). Moreover, in assay [2], the inhibition of aggregation is -19.6% (inactive). Further, the figures for the nuclei count in assay [2] and in assay [3] were 94.6% and 101%, respectively. For the same molecule, in assay [4], the fluorescence slope is -0.377 (inactive). Moreover, the NADPH fluorescence slope in assay [5] was -4.4e-05 (inactive). For the same molecule, the slope in assay [6] was 0.00543 (inactive).
In the case of `COc1ccc2c(c1)C(C)=CC(C)(C)N2C(=O)C(C)N1C(=O)c2ccccc2C1=O` (stereo not drawn), in assay [1], the cell count was found to be 637. For the same molecule, the inhibition in assay [1] was 4.5% (inactive); in assay [3] it was 21.2% (inactive); in assay [7], 5.4% (inactive); in assay [8], 5.89% (inactive). In assay [2], the inhibition of aggregation is 7.1% (inactive). In addition, the nuclei count in assay [2] was 108%; in assay [3], 118%. Also, the fluorescence slope in assay [4] was -0.612 (inactive). Besides, in assay [5], the NADPH fluorescence slope was -1.8e-05 (inactive). The slope in assay [6] was 0.00489 (inactive).

The record behind these values is PubChem BioAssay.
